Data published in the supplement of paper PMC10849652.
The full data set covers some 8,800 targets. This sample favours those with a hit. About 0.5% of all pairs of compound and target were hits.

Tests used:
Test in all cases: log2 fold change, soluble protein after heating vs DMSO (PISA); higher = thermal stabilisation; K562 lysate, 10 uM; active = over 0.2 and 3.5 SD of the protein, either way, in both replicates (recomputed)
erlotinib = compound: C#Cc1cccc(Nc2ncnc3cc(OCCOC)c(OCCOC)cc23)c1 [erlotinib]
Procedure, shortened: (§1)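 Dounce homogenisation of K562 pellets in PBS pH 7.4 with 1 mM MgCl2 produced a crude extract, used at 1 mg/mL protein. Exposure to 10 μM compound lasted 30 min, and aliquots were then heated for 3 min across 48°C-58°C, pooled and brought to 0.5% NP-40 at 4°C. The supernatant after 21,000xg for 90 min was quantified by TMTpro 16plex LC-MS/MS with channel sums equalised. Duplicate values are given as log-two fold change in thermal stability relative to solvent controls.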

[1] = compound: C/C(=N\NC(=O)C1=CC(=CC=C1)S(=O)(=O)N2CCOCC2)/C3=C(C=CC(=C3)Cl)O
Procedure, shortened: as §1

[2] = compound: C1=CC(=CC=C1C2=NC3=C(N2)C=C(C=C3)C(=O)N)OC4=CC=C(C=C4)Cl
Procedure, shortened: as §1

[3] = compound: C1=CC2=C(C=CC(=C2)/C=C\3/C(=O)NC(=NCC4=CC=CS4)S3)N=C1
Procedure, shortened: as §1

[4] = compound: C1=CC2=NC=CN=C2C=C1/C=C/3\C(=O)NC(=O)S3
Procedure, shortened: as §1

[5] = compound: C1=CC=C(C=C1)C2=NC(=C(N2)C3=CC=NC=C3)C4=CC(=C(C=C4)Cl)O
Procedure, shortened: as §1

[6] = compound: C1=CC=C2C(=C1)C3=NNC4=CC=CC(=C43)C2=O
Procedure, shortened: as §1

[7] = compound: C1CCN(C1)C(=O)NC2=CC=CC(=C2)NC3=NC=C(C(=N3)NCCC4=CN=CN4)Br
Procedure, shortened: as §1

[8] = compound: C1CN(CCC1(CC2=CC=C(C=C2)Cl)N)C3=NC=NC4=C3C=CN4
Procedure, shortened: as §1

IRAK-1-4 Inhibitor I = compound: C1COCCN1CCN2C3=CC=CC=C3N=C2NC(=O)C4=CC(=CC=C4)[N+](=O)[O-] [IRAK-1-4 Inhibitor I]
Procedure, shortened: as §1

ibrutinib = compound: C=CC(=O)N1CCC[C@@H](n2nc(-c3ccc(Oc4ccccc4)cc3)c3c(N)ncnc32)C1 [ibrutinib]
Procedure, shortened: as §1

[9] = compound: CC(=O)c1cnc2ccc(-c3cc(Cl)c(O)c(Cl)c3)nc2c1N[C@H]1CC[C@H](CN(C)C)CC1
Procedure, shortened: as §1

ralimetinib = compound: CC(C)(C)Cn1c(N)nc2ccc(-c3[nH]c(C(C)(C)C)nc3-c3ccc(F)cc3)nc21 [ralimetinib]
Procedure, shortened: as §1

[10] = compound: CC(C)(O)CC(=O)NCCn1ccc2ncnc(Nc3ccc(Oc4cccc(C(F)(F)F)c4)c(Cl)c3)c21
Procedure, shortened: as §1

[11] = compound: CC(C)C1=C2N=C(C=C(N2N=C1)NCC3=CC=CC=C3)NCCCCCCN
Procedure, shortened: as §1

[12] = compound: CC1=C(C(CC(=O)N1)C2=CC=C(C=C2)C(F)(F)F)C(=O)NC3=C(C=C4C(=C3)C=NN4)F
Procedure, shortened: as §1

[13] = compound: CC1=C(C2=C(C=C1)C(=O)C3=CC=CC=C3N2CCCN)C
Procedure, shortened: as §1

[14] = compound: CC1=C(C=C(C=C1)NC(=O)C2=CC(=CC=C2)C(C)(C)C#N)NC3=CC4=C(C=C3)N=CN(C4=O)C
Procedure, shortened: as §1

[15] = compound: CC1=C(C=C(C=C1)NC(=O)C2=CC(=CC=C2)N(C)C)NC(=O)C3=CC=C(C=C3)O
Procedure, shortened: as §1

[16] = compound: CC1=CC=C(C=C1)SC2=C3C=C(SC3=CN=C2)C(=O)N
Procedure, shortened: as §1

Measured: log2 fold change

ACADM isoform 2 (UniProt P11310)
Sequence of UniProt P11310 (P11310 whole entry, looked up): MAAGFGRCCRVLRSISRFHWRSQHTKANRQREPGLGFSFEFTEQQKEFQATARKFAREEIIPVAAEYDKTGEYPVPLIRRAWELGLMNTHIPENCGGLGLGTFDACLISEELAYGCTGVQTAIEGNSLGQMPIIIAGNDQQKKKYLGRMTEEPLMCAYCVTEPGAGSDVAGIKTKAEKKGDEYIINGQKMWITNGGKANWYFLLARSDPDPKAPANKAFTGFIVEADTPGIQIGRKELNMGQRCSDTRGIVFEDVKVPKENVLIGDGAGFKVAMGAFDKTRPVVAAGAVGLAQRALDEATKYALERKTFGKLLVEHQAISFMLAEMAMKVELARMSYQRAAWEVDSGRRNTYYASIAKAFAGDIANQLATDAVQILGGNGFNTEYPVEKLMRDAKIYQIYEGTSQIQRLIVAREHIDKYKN
active: [11] 0.396
inactive: erlotinib -0.088 | [1] 0.049 | [2] -0.034 | [3] 0.23 | [4] 0.085 | [5] 0.101 | [6] -0.032 | [7] -0.032 | [8] -0.003 | IRAK-1-4 Inhibitor I -0.007 | ibrutinib 0.151 | [9] 0.026 | ralimetinib -0.015 | [10] -0.047 | [12] -0.041 | [13] -0.004 | [14] -0.055 | [15] -0.019 | [16] 0.046

ARMC6 (UniProt Q6NXE6)
Sequence of UniProt Q6NXE6 (Q6NXE6 whole entry, looked up): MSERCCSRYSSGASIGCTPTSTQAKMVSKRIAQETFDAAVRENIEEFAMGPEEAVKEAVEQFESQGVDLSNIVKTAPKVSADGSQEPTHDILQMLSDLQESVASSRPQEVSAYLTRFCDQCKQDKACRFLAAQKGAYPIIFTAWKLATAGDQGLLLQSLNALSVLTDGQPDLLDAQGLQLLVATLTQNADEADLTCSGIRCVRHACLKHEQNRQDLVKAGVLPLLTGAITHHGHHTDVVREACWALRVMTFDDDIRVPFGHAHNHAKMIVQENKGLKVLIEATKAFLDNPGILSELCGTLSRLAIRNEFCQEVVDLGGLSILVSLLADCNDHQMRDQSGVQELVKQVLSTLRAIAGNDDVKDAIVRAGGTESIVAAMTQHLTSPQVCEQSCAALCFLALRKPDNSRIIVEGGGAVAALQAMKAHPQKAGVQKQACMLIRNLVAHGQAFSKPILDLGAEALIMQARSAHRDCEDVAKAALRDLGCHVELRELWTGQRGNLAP
inactive: erlotinib 0.012 | [1] -0.026 | [2] -0.093 | [3] 0.022 | [4] 0.04 | [5] 0.006 | [6] -0.027 | [7] 0.021 | [8] -0.031 | IRAK-1-4 Inhibitor I -0.005 | ibrutinib 0.023 | [9] 0.005 | ralimetinib 0.007 | [10] -0.005 | [11] 0.002 | [12] -0.013 | [13] 0.001 | [14] -0.011 | [15] 0.016 | [16] 0

APOBEC3C (UniProt Q9NRW3)
Sequence of UniProt Q9NRW3 (Q9NRW3 whole entry, looked up): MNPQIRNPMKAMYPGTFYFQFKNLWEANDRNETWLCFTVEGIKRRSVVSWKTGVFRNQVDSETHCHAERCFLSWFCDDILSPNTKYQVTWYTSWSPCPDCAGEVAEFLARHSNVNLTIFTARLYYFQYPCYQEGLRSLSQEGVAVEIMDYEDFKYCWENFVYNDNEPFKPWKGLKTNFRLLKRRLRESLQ
inactive: erlotinib 0.054 | [1] 0.058 | [2] -0.029 | [3] 0.066 | [4] 0.056 | [5] -0.017 | [6] 0.015 | [7] 0.031 | [8] -0.003 | IRAK-1-4 Inhibitor I 0.038 | ibrutinib -0.024 | [9] -0.047 | ralimetinib 0.005 | [10] -0.051 | [11] -0.01 | [12] 0 | [13] -0.025 | [14] 0.046 | [15] 0.019 | [16] -0.01

AMDHD2 isoform 3 (UniProt Q9Y303)
Sequence of UniProt Q9Y303 (Q9Y303 whole entry, looked up): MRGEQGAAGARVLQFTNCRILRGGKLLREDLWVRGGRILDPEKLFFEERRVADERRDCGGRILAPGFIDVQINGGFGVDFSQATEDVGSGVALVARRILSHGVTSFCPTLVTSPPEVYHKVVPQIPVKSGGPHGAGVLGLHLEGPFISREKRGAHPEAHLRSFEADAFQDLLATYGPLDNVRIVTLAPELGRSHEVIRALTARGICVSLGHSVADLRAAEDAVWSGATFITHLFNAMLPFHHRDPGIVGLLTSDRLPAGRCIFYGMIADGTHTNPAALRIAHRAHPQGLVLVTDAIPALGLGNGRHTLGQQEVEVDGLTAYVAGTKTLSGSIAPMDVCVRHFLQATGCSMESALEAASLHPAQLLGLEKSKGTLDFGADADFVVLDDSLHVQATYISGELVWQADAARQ
inactive: erlotinib -0.013 | [1] -0.045 | [2] 0.06 | [3] -0.038 | [4] 0.028 | [5] -0.01 | [6] -0.003 | [7] 0.022 | [8] 0.044 | IRAK-1-4 Inhibitor I 0.018 | ibrutinib 0.032 | [9] 0.006 | ralimetinib -0.059 | [10] -0.025 | [11] -0.011 | [12] 0.009 | [13] 0.013 | [14] -0.015 | [15] -0.017 | [16] -0.017

AKT1 (UniProt P31749)
Sequence of UniProt P31749 (P31749 whole entry, looked up): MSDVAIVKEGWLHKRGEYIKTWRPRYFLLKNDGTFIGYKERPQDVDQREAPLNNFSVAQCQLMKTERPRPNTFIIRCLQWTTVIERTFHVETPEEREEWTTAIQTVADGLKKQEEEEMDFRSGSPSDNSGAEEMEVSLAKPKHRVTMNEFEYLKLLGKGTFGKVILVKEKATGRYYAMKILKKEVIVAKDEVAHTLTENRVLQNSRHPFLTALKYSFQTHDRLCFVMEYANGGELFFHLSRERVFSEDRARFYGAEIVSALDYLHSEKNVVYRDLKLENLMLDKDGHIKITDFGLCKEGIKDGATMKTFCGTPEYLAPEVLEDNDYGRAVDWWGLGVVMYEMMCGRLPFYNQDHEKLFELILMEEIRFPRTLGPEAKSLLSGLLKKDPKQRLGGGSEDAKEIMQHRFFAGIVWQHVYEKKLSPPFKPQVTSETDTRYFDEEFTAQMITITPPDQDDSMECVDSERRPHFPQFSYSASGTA
inactive: erlotinib -0.008 | [1] 0.042 | [2] -0.004 | [3] 0.121 | [4] 0.019 | [5] 0.059 | [6] 0.018 | [7] -0.034 | [8] 0.03 | IRAK-1-4 Inhibitor I -0.005 | ibrutinib 0.028 | [9] 0.013 | ralimetinib 0.005 | [10] -0.023 | [11] 0.009 | [12] 0.003 | [13] -0.009 | [14] 0 | [15] -0.006 | [16] 0.019

AKT2 (UniProt P31751)
Sequence of UniProt P31751 (P31751 whole entry, looked up): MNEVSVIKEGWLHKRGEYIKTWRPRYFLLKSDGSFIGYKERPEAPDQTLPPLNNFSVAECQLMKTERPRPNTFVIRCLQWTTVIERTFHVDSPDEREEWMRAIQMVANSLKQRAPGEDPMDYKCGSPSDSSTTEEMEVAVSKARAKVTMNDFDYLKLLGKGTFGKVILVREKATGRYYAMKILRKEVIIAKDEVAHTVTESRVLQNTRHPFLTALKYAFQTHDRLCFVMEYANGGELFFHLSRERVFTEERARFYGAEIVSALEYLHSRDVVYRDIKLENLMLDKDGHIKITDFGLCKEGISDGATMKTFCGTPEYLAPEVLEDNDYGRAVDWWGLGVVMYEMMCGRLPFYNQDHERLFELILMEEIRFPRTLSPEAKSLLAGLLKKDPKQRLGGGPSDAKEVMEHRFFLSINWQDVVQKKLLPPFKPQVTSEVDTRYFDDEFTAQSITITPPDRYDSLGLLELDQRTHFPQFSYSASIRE
inactive: erlotinib -0.011 | [1] 0.082 | [2] -0.013 | [3] -0.005 | [4] -0.022 | [5] -0.025 | [6] 0.009 | [7] -0.014 | [8] -0.017 | IRAK-1-4 Inhibitor I -0.045 | ibrutinib -0.016 | [9] 0.006 | ralimetinib 0.026 | [10] 0.006 | [11] -0.006 | [12] 0.011 | [13] 0.007 | [14] 0.005 | [15] -0.004 | [16] -0.044

AFF4 (UniProt Q9UHB7)
Sequence of UniProt Q9UHB7 (Q9UHB7 whole entry, looked up): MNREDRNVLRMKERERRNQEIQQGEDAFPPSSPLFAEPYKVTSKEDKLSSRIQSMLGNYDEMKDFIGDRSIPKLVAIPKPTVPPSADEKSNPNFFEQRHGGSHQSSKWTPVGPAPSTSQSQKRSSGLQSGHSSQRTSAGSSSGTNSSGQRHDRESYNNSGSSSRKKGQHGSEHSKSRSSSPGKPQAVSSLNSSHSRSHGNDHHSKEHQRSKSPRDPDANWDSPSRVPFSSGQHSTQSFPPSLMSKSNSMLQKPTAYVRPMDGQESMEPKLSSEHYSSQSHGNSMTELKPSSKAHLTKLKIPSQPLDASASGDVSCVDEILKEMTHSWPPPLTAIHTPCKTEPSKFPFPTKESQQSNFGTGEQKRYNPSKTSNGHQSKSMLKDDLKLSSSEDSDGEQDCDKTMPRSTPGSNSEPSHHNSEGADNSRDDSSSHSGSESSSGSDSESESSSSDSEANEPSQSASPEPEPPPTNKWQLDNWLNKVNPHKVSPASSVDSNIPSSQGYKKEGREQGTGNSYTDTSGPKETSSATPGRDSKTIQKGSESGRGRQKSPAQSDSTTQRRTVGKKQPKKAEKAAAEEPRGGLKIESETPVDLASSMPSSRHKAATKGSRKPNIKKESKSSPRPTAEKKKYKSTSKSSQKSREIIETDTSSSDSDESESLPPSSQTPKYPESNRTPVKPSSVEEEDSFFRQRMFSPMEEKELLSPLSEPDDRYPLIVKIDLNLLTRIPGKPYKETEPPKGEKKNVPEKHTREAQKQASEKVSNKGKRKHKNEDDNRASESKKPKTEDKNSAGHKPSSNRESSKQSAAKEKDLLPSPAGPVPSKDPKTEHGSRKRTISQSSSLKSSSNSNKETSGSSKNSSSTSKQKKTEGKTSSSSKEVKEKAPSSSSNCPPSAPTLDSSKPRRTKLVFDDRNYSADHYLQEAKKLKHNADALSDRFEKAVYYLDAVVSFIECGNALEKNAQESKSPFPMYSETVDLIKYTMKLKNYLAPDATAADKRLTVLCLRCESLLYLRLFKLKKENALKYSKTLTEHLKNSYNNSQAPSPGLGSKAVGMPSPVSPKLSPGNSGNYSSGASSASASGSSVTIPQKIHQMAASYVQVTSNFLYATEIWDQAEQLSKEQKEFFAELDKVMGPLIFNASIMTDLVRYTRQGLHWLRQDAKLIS
inactive: erlotinib -0.003 | [1] -0.152 | [2] 0.007 | [3] -0.063 | [4] 0.021 | [5] 0.048 | [6] 0.003 | [7] 0.032 | [8] 0.016 | IRAK-1-4 Inhibitor I -0.031 | ibrutinib 0.172 | [9] -0.009 | ralimetinib -0.049 | [10] 0.033 | [11] -0.008 | [12] -0.028 | [13] -0.047 | [14] 0.009 | [15] 0.002 | [16] 0.024

ALDH5A1 isoform 2 (UniProt P51649)
Sequence of UniProt P51649 (P51649 whole entry, looked up): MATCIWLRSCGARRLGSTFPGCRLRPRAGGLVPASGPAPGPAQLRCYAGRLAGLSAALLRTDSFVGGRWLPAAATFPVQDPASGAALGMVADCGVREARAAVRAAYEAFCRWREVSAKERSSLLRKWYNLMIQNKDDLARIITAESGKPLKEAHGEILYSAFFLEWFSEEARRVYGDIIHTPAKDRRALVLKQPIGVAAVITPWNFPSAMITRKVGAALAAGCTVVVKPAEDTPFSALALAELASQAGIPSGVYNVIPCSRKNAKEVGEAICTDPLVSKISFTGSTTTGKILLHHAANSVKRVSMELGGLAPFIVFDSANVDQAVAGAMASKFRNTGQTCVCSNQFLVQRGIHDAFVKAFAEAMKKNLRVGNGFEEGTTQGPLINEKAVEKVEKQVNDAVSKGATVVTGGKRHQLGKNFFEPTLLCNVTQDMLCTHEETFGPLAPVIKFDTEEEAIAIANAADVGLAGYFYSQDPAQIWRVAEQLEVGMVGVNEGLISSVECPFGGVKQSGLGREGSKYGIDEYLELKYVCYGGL
inactive: erlotinib -0.005 | [1] 0.045 | [2] 0.024 | [3] -0.009 | [4] 0.006 | [5] 0.013 | [6] -0.026 | [7] -0.013 | [8] -0.002 | IRAK-1-4 Inhibitor I -0.012 | ibrutinib 0.041 | [9] 0.018 | ralimetinib -0.015 | [10] 0.001 | [11] -0.019 | [12] -0.01 | [13] 0.001 | [14] 0.021 | [15] -0.022 | [16] 0.011
